# Records with an inconclusive call do not appear. A call without a number means that no potency is given here. Active and inactive are the calls of the source. Unless noted, calls follow the shape of the dose curve; as a rule, active = well fitted curve in the direction sought with a large enough effect; inconclusive = small, poorly fitted or top-dose-only effect, or another doubt; inactive = no such curve, though single readings can be large; an effect the other way counts as inactive or inconclusive.
# Experiments:
# [1] = molecular target: Muscarinic acetylcholine receptor M1 (Rattus norvegicus) (UniProt P08482); assay: qHTS Assay for Antagonists of Acetylcholine Muscarinic M1 Receptor: Kinetic Measurement of Intracellular Calcium Response (AID 943); also: series mostly up to about 35 µM; nearly all actives have a fitted effect of over 75% in size
# Summary of the method: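 CHO cells expressing rat M1 receptor, Fluo-4 loaded, preincubated 10 min with compound, then stimulated with EC80 carbachol (100 nM final). Kinetic calcium fluorescence over 4 min; response taken as peak over basal signal.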
# [2] = molecular target: Pyruvate kinase PKM (Homo sapiens) (UniProt P14618); assay: qHTS Assay for Activators of Human Muscle Pyruvate Kinase (AID 954; active = well fitted curve in the direction sought with a large enough effect, not every such curve was filed as active)
# Summary of the method: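 Enzyme was run at intermediate activity so both inhibitors and activators could be detected. ATP formed from ADP and PEP by 0.1 nM human PKM2 during a 1 h room-temperature incubation was quantified by coupled luciferase luminescence.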
# [3] = molecular target: Peroxisome proliferator-activated receptor gamma (Homo sapiens) (UniProt P37231); assay: qHTS assay for small molecule agonists of peroxisome proliferator-activated receptor gamma signaling (AID 588536; active = well fitted curve in the direction sought with a large enough effect in the signal ratio, with a control signal flat, not every such curve was filed as active; the % refers to the signal ratio)
# Summary of the method: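 HEK293 UAS-bla reporter line, 1% charcoal/dextran FBS; titration, 16 h, 37 C; CCF4 loading 2 h RT; fluorescence 460/530 nm. Normalized to rosiglitazone 2 uM = 100%, DMSO = 0%.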
# [4] = qHTS Assay for Identification of Small Molecule Antagonists for NFkB Signaling Pathway (AID 895; active = well fitted inhibition curve with a large enough effect in the signal ratio, with a control signal flat, not every such curve was filed as active; the % refers to the signal ratio; also: potency is read from the fitted curve at half-maximal effect)
# Summary of the method: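 ME-180 NFkB-bla cells (beta-lactamase under NFkB response element), plated overnight, treated with compound then 10 pM TNF alpha (about EC50) for 5 hrs at 37 C. LiveBLAzer FRET read at 460/530 nm emission, 405 nm excitation.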
# [5] = molecular target: Muscarinic acetylcholine receptor M1 (Rattus norvegicus) (UniProt P08482); assay: qHTS Assay for Antagonists of Acetylcholine Muscarinic M1 Receptor: Measurement of IP-One Response (AID 944); also: nearly all actives have a fitted effect of over 75% in size
# Summary of the method: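 CHO cells stably expressing rat M1, pretreated 10 min with compound, then stimulated 30 min with carbachol at EC80 (200 nM) in LiCl-containing buffer pH 7.4; IP1 accumulation read by HTRF competition (665/620 nm).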
# [6] = molecular target: Pyruvate kinase PKM (Homo sapiens) (UniProt P14618); assay: qHTS Assay for Inhibitors of Human Muscle Pyruvate Kinase (AID 958)
# Summary of the method: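 PKM2, human, >95% pure, 0.1 nM; PEP 0.5 mM (Km), ADP 0.1 mM; 50 mM imidazole pH 7.2, 50 mM KCl, 0.01% Tween 20, 0.05% BSA; 1 h RT; luciferase luminescence readout.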
# [7] = molecular target: Cytochrome P450 2D6 (Homo sapiens) (UniProt P10635); assay: qHTS Assay for Inhibitors and Substrates of Cytochrome P450 2D6 (AID 891);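 also: luciferin methyl ether substrate demethylated by CYP2D6 with NADPH regeneration; nearly all actives have a fitted effect of over 60% in size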
# Summary of the method: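 Human CYP2D6 (5 nM) with 30 uM Luciferin-ME EGE (at Km) in 100 mM KPO4, compound preincubated 10 min, then NADPH regeneration system for 60 min at room temperature. Luciferin read by luminescence; normalized to 1.43 uM quinidine.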
# [8] = S16 Schwann cell PMP22 intronic element firefly luciferase assay (AID 624032); also: series mostly up to about 58 µM; nearly all actives have a fitted effect of over 30% in size
# Summary of the method: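 Rat S16 Schwann cells stably carrying firefly luciferase driven by a PMP22 intronic element, in 10% FBS, treated 24 h at 37 C. ONE-Glo luminescence normalized to PTC124 control and DMSO (0%); curves classed by r2, magnitude and activity.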
# [9] = Confirmation and Secondary Assay for Modulators of Hemoglobin Beta Chain Splicing at IVS2 654 locus (AID 910);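 also: HeLa cells stably carrying EGFP split by mutant beta-globin IVS2-654 intron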
# Summary of the method: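 HeLa cells stably expressing EGFP interrupted by β-globin IVS2-654 intron, seeded overnight in Opti-MEM/2% FCS, then treated 2 days at 37 °C. Restored splicing read as total peak GFP intensity per well by laser scanning cytometry (488 nm excitation, 500–520 nm emission); 500 nM antisense PNA as control.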
# [10] = Confirmation and Secondary Assay for Modulators of Hemoglobin Beta Chain Splicing at IVS2 705 locus (AID 930);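 also: HeLa cells stably expressing the EGFP-705 splicing reporter; series mostly up to about 46 µM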
# Summary of the method: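 Restored EGFP fluorescence after 2-day compound exposure reports splicing correction in IVS2-705 EGFP reporter HeLa cells; positive control was 500 nM splice-blocking PNA oligo. Signal measured as well total peak GFP intensity (488 nm excitation).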
# Chain of Pyruvate kinase PKM (Homo sapiens) (P14618 whole entry, looked up): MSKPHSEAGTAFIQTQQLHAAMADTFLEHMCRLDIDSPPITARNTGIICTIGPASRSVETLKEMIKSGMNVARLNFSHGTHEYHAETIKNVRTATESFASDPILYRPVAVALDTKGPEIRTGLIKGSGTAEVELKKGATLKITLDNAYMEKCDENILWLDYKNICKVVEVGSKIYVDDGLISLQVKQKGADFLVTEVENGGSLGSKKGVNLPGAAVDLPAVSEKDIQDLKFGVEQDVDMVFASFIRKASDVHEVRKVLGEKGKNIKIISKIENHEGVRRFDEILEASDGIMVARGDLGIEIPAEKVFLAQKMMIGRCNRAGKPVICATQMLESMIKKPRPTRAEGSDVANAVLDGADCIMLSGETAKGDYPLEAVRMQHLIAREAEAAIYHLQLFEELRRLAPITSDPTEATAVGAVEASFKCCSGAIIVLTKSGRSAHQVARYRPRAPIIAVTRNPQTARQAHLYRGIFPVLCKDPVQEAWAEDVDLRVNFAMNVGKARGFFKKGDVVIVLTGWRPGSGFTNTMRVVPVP
# Chain of Muscarinic acetylcholine receptor M1 (Rattus norvegicus) (P08482 whole entry, looked up): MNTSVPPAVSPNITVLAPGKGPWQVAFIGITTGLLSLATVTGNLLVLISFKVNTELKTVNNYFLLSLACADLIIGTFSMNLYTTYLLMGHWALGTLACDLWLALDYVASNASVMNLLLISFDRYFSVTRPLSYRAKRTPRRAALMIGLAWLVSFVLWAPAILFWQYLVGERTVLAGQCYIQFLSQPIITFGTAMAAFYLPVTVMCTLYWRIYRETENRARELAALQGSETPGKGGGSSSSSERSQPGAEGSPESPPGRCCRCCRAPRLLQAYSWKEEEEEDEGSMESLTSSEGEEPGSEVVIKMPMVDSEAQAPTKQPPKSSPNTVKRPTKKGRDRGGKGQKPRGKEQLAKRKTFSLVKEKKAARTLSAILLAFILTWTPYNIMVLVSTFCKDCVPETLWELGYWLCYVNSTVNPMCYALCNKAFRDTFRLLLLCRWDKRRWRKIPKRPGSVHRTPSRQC
# Chain of Peroxisome proliferator-activated receptor gamma (Homo sapiens) (P37231 whole entry, looked up): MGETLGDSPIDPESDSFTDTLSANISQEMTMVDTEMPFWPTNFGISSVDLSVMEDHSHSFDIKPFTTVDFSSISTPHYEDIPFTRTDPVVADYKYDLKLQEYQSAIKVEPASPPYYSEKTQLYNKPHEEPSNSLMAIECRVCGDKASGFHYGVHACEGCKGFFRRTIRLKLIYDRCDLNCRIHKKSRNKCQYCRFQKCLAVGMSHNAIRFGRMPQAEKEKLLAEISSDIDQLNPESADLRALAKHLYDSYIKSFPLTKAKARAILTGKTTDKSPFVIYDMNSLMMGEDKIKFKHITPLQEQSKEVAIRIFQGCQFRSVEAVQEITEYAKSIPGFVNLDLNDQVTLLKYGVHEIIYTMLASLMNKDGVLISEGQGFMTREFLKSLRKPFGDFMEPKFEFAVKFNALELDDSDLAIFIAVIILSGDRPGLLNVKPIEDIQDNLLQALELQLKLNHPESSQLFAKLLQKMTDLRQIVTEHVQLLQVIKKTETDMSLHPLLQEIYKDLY
# Chain of Cytochrome P450 2D6 (Homo sapiens) (P10635 whole entry, looked up): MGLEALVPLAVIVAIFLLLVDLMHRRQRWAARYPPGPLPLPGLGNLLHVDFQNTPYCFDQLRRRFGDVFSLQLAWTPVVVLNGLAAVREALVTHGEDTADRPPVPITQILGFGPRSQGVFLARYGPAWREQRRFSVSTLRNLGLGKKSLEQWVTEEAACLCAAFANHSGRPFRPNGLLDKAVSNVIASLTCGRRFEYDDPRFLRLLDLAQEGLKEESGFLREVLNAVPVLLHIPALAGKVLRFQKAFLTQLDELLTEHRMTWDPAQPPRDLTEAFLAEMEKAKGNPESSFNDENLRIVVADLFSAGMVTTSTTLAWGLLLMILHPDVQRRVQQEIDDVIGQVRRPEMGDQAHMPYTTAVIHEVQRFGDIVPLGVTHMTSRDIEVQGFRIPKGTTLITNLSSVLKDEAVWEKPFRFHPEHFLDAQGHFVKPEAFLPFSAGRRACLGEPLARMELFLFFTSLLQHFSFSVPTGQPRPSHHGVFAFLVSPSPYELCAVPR
structure (smiles),measurement,setting,value
COC[C@H]1OC(=O)c2coc3c2[C@@]1(C)C1=C(C3=O)[C@H]2CCC(=O)[C@@]2(C)C[C@H]1OC(C)=O,Potency,[1],inactive
same,outcome,[2],inactive
OC(c1ccc(Cl)cc1)(c1ccc(Cl)cc1)C(Cl)(Cl)Cl,Potency,[3],inactive
C[C@@H]1O[C@@H](O[C@H]2C[C@@H](O)[C@]3(CO)[C@@H]4[C@@H](O)C[C@]5(C)[C@H](C6=CC(=O)OC6)CC[C@@]5(O)[C@H]4CC[C@@]3(O)C2)[C@H](O)[C@H](O)[C@@H]1O,outcome,[2],inactive
Oc1cc2c(cc1O)[C@H]1c3ccccc3CN[C@@H]1CC2,Potency,[4],6.31 µM (active)
same,Potency,[1],inactive
same,Potency,[5],inactive
same,Potency,[6],inactive
FC(F)(F)c1ccc(Cl)cc1,Potency,[3],inactive
COc1cc2c(cc1OC)-c1c(OC)c(OC)c(CO)c3c1[C@H](C2)N(C)CC3,Potency,[7],inactive
O=c1[nH]c(=O)n([C@H]2C[C@H](O)[C@@H](CO)O2)cc1/C=C/Br,Potency,[8],inactive
O=[N+]([O-])OC1CO[C@H]2C(O[N+](=O)[O-])COC12 (stereo partly drawn),Potency,[9],inactive
same,outcome,[10],inactive

# — PubChem BioAssay (NCATS)
